The values that follow come from PubChem BioAssay AID2401 (Southern Research Specialized Biocontainment Screening …, 2010).

In all, about 2,200 compounds went through this assay and about 530 (24%) were called active.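 The calls were made as follows: active = inhibition above a set limit at one or more concentrations of the dose series; inactive = inhibition under that limit at every dose.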 These entries were drawn from the full list. Results with a measured potency or affinity are listed apart.

This assay in a line: S. Typhimurium nonspecific reporter signal inhibition – Salmonella Typhimurium, GFP fluorescence, counter-screen for PhoP regulon inhibitor project, dose response (AID 2401).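 Also: S. typhimurium with Mg-insensitive nmpC-GFP reporter grown at 10 µM Mg2+; drop in reporter fluorescence reflects general culture growth inhibition.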 The following applies: 4 h; series mostly up to 150 µM.
With `Cc1ccc2nc(SCC(=O)NCc3ccco3)[nH]c2c1`, the compound was called inactive.

On to `Cc1cccc(Nc2nnc(SCC(=O)NC3CCCc4ccccc43)s2)c1` (stereo unspecified), for which the compound was called inactive.

On to `Nc1cc(Br)c(N)c(Br)c1`, for which the outcome was inactive.

On to `CC(=O)Nc1c(O)nc(SCC(=O)N2CCN(c3ccc(F)cc3)CC2)[nH]c1=O`, for which the compound was classed as inactive.

Take `CCOC(=O)CNS(=O)(=O)c1c(C)noc1C`: the compound was classed as inactive.

On to `CC1=C(C(=O)Nc2cccnc2)C(c2ccccn2)n2nnnc2N1` (stereo unspecified), for which the compound was classed as inactive.

With `Cc1ccc(-n2nnnc2SCC(=O)Nc2ncc(Cc3ccccc3Cl)s2)cc1`, the compound was called inactive.

On to `Cc1ccc([N+](=O)[O-])cc1-c1ccc(/C=C(\C#N)c2[nH]nc(N)c2C#N)o1`, for which the result was inactive.

As for `CCOC(=O)Cn1nnnc1C(C(C)C)N(Cc1cccs1)Cc1cc2cc(C)ccc2[nH]c1=O` (stereo unspecified), the compound was called inactive.

In the case of `O=C(Nc1cnn(Cc2ccc(F)cc2)c1)c1cnccn1`, the compound was called inactive.

With `Cc1ccc2cc(CN(CCO)Cc3nnnn3Cc3ccc(F)cc3)c(=O)[nH]c2c1`, the compound was called inactive.

Regarding `Cc1cc(/C=N/NC(N)=S)c(C)n1-c1ccc(Cl)c(Cl)c1`, the call was inactive.

For the compound `N#C/C=C(/N)c1ccc(Br)cc1`, the call was inactive.

Regarding `Cc1ccc(/C=C/c2nnc(-c3ccc(C)cc3)o2)cc1`, the result was inactive.

For the compound `O=C(c1[nH]ncc1-c1ccc(Cl)cc1)C1CO1` (stereo unspecified), the compound was classed as inactive.

For the compound `O=C1c2ccccc2C(=O)N1CCCc1nc2ccccc2c(=O)n1Cc1ccco1`, the compound was classed as inactive.

As to `CCn1c(=O)c2c(O)cc(=O)oc2c2ccccc21`, the call was inactive.

As for `COc1ccc(S(=O)(=O)n2ccc(-c3ccc(OCCN(C)c4ccccn4)cc3)n2)cc1`, the compound was classed as inactive.

As for `COC(=O)c1ccc(NC(=S)NCCc2cccc(C)c2)cc1`, the compound was called inactive.

As for `CCOC(=O)C1=C(c2ccccc2)NC(SC)=C(C#N)C1c1ccco1` (stereo unspecified), the compound was called inactive.

As to `CC1OC(Nc2cccc3ccccc23)C(O)C(O)C1O` (stereo unspecified), the result was inactive.

For the compound `Cc1nc2ccccc2n1CC(=O)N/N=C\C=C\c1ccccc1`, the result was inactive.

Take `c1ccc(CNc2ncnc3ccccc23)cc1`: the call was inactive.

Take `Cc1ccc2[nH]c3c(NCc4ccco4)ncnc3c2c1`: the result was inactive.

As for `c1ccc(CN2CCN(c3nc(NCc4ccco4)c4ccccc4n3)CC2)cc1`, the outcome was inactive.

`Cc1ccc(-c2nc(NCc3cccnc3)c3ccccc3n2)cc1`: the call was inactive.

With `Oc1ccccc1Nc1nc(NCc2ccco2)c2ccccc2n1`, the compound was classed as inactive.

On to `Cc1cccc(C(=O)NC(NCc2ccco2)C(Cl)(Cl)Cl)c1` (stereo unspecified), for which the compound was classed as inactive.

As for `COc1ccc(Nc2nc(NCc3ccco3)nc(N/N=C/c3ccccc3Cl)n2)cc1`, the compound was called inactive.

For the compound `COc1ccc(-c2csc(NCc3ccco3)n2)cc1`, the result was inactive.

For `C#CC(C)(CC)NC(=O)c1cc(OC)c(OC)c(OC)c1` (stereo unspecified), the result was inactive.

In the case of `COC(=O)c1ccc(C)c(NC(=O)CN(c2cc(OC)ccc2OC)S(C)(=O)=O)c1`, the compound was called inactive.

As to `CN(CC(=O)Nc1ccc(C#N)cc1)Cc1ccc(Cl)cc1`, the outcome was inactive.

`Cc1cccc(C)c1Nc1nnc(SCC(=O)Nc2sccc2C#N)s1`: the compound was classed as inactive.

For the compound `COc1ccc(S(=O)(=O)n2nc(OC(=O)c3cccs3)cc2N)cc1`, the result was inactive.

As for `CCC(CC)c1nnc(NC(=O)Oc2ccccc2)s1`, the compound was classed as inactive.

`CCOc1cccc(CNc2ccc(O)cc2)c1OCc1ccc(Cl)cc1Cl`: the call was inactive.

On to `CCOc1ccc(/C(O)=C2\C(=O)C(=O)N(CCN(C)C)C2c2cccc(OC)c2OC)cc1Cl` (stereo unspecified), for which the outcome was inactive.

Regarding `Cc1ccc(OCc2nnc(SCC(=O)Nc3ccc4c(c3)OCO4)n2C)cc1`, the result was inactive.

For `BrC(=C\c1ccccc1)/C=N/N1CCN(c2ccccn2)CC1`, the compound was classed as inactive.

For the compound `CCOC(=O)N1CCN(c2nc(C)c3c(n2)CCCC3=O)CC1`, the result was inactive.

Consider `COC(=O)C(C)N1C(=O)S/C(=C\c2cc(C)n(-c3ccccn3)c2C)C1=O` (stereo unspecified), for which the compound was classed as inactive.

For the compound `Cc1ccc(-c2nc3ccccc3[nH]2)cc1NC(=S)NC(=O)c1ccccc1Br`, the compound was called inactive.

As to `Cc1c(NS(=O)(=O)c2ccc(N(C)C3CCCCC3)c([N+](=O)[O-])c2)c(=O)n(-c2ccccc2)n1C`, the result was inactive.

Take `Cc1cc(C)cc(CC(Cc2nc3ccccc3[nH]2)c2nc3ccccc3[nH]2)c1` (stereo unspecified): the compound was classed as inactive.

On to `COc1ccc(C(=O)N2CCN(C(=O)c3ccco3)CC2)cc1OC`, for which the call was inactive.

Consider `Cc1cccc2cc(C#N)c(N3CCN(C)CC3)nc12`, for which the outcome was inactive.

On to `CC(C)(C)C1CCc2c(sc(NC(=O)c3cccs3)c2C(=O)N2CCCCC2)C1` (stereo unspecified), for which the result was inactive.

For `CCOC(=O)c1c(NC(=O)Nc2ccc(C)cc2)sc2c1CCN(C)C2`, the compound was classed as inactive.

As to `NC(=O)c1c(NC(=O)CN2C(=O)CCC2=O)sc2c1CCCCC2`, the call was inactive.

For the compound `CCCCCOC(=O)C1=C(C)Nc2nnnn2C1c1ccc(OC)c(OC)c1OC` (stereo unspecified), the outcome was inactive.

For the compound `CCn1nnc(-c2ccccc2NS(=O)(=O)c2ccc(S(=O)(=O)N3CCCCCC3)cc2)n1`, the result was inactive.

In the case of `O=C(CSc1ccc2c(c1)OCCO2)NCCc1ccc(Cl)cc1Cl`, the call was inactive.

Consider `Cc1[nH]c2ccccc2c1C(c1ccncc1)N1CCN(c2ccc(F)cc2)CC1` (stereo unspecified), for which the compound was called inactive.

Turning to `Oc1ccc(C=Nc2ccc3ncccc3c2)c(O)c1`, the compound was called inactive.

On to `Oc1ccc(C=Nc2cccc3ncccc23)c(O)c1`, for which the compound was classed as inactive.

With `CCCNC(=O)COC(=O)CCC(=O)c1ccc(F)cc1`, the call was inactive.

Turning to `O=C1CC(N2CCN(Cc3ccccc3)CC2)C(=O)N1c1ccccc1` (stereo unspecified), the compound was classed as inactive.

Consider `OCCNc1ccc(Cl)cc1`, for which the result was inactive.

Consider `OCCN(Cc1ccccc1)Cc1ccc(Cl)cc1`, for which the compound was classed as inactive.

Regarding `O=C(CN1CCCCCC1)Nc1cccc(Br)c1`, the call was inactive.

On to `COCCn1c(-c2ccccc2F)n[nH]c1=S`, for which the compound was classed as inactive.

For `CCOC(=O)/C(=C/C=C/c1ccccc1)NC(=O)c1ccccc1`, the outcome was inactive.

For the compound `O=c1cc(O)nc(SCc2ccccc2Cl)[nH]1`, the result was inactive.

Take `O=C1c2ccccc2C(=O)N1CCCc1nc(-c2ccccn2)no1`: the compound was classed as inactive.

With `CC1=NN(c2ccc(Cl)cc2)C(=O)C1C(c1cccc(O)c1)c1c(C)[nH]n(-c2ccc(Cl)cc2)c1=O` (stereo unspecified), the call was inactive.

As for `O=C(Nn1c(O)c(C=C2N=c3ccccc3=N2)sc1=S)c1ccc(Cl)cc1`, the compound was called inactive.

On to `CCOC(=O)/C=C1\SCC(=O)N1CC(=O)NC1CCCCC1`, for which the compound was classed as inactive.

In the case of `O=C(CN(c1ccc(F)cc1)S(=O)(=O)c1ccc2c(c1)OCCO2)NCc1cccnc1`, the compound was called inactive.

For the compound `S=C(c1ccc2c(c1)OCO2)N1CCCC1`, the compound was called inactive.

On to `COc1ccc(-c2cn[nH]c2-c2ccc(OCc3ccc([N+](=O)[O-])cc3)cc2O)cc1`, for which the compound was called inactive.

In the case of `CCN1C(=O)/C(=C/N2CC(C)CC(C)C2)SC1=S` (stereo unspecified), the compound was classed as inactive.

Regarding `Cc1cc(C(=O)N/N=C/C=C/c2ccc3c(c2)OCO3)n[nH]1`, the call was inactive.

As for `O=C(N/N=C/c1cccn1-c1ccc([N+](=O)[O-])cc1)C(O)c1ccccc1` (stereo unspecified), the call was inactive.

On to `Cc1cc(C(=O)N/N=C/c2cccc([N+](=O)[O-])c2O)n[nH]1`, for which the result was inactive.

Take `CC(=O)c1c(C)[nH]c(C(=O)CSc2nnc(-c3ccco3)n2Cc2ccccc2)c1C`: the compound was classed as inactive.

Turning to `Cn1cccc1C1NC(=O)c2c(sc3c2CCC(C(C)(C)C)C3)N1` (stereo unspecified), the outcome was inactive.

For the compound `Cc1nn(-c2ccccc2)c(C)c1C(=O)OC/C(O)=C(\C#N)c1nc2ccccc2[nH]1`, the compound was called inactive.

For `Cc1cc(C2=NNC(=NC3CC3)SC2)c(C)n1Cc1ccco1`, the compound was called inactive.

On to `Cc1ccc(-c2nnc(SCC(=O)N3CCCc4ccccc43)n2N)cc1`, for which the outcome was inactive.

Consider `COC(=O)c1sc2nc(CSc3nc4ccc(C)cc4[nH]3)[nH]c(=O)c2c1C`, for which the result was inactive.

`CCOC(=O)C1=C(c2ccccc2)N=C2SCC(=O)N2C1c1ccc(O)c(OC)c1` (stereo unspecified): the compound was classed as inactive.

As to `CCOC(=O)c1cc2ccc(OC)c(OC)c2c(=O)s1`, the result was inactive.

With `C/C(=C\c1ccco1)C1Nc2cccc3cccc(c23)N1`, the result was inactive.

Consider `COc1ccc(OC)c(NC(=O)c2cc3c(Cl)nc4ccccc4c3s2)c1`, for which the result was inactive.

In the case of `CCOC(=O)N1CCN(C(=O)c2ccc(NC(=O)c3ccc(C)cc3)cc2)CC1`, the result was inactive.

With `C/C(=N\Nc1nc2ccccc2[nH]1)c1cccs1`, the compound was called inactive.

Consider `C/C(=N\Nc1nc2ccccc2[nH]1)c1ccc(Cl)s1`, for which the outcome was inactive.

Turning to `Cc1nc2ccccn2c1C(=O)N/N=C/c1ccccc1[N+](=O)[O-]`, the call was inactive.

`Cc1cc(/C=N\NC(=O)c2cccs2)c(C)n1-c1ccc2ncccc2c1`: the outcome was inactive.

For `COC(=O)c1cn(C(=O)c2cccs2)c2ccccc12`, the compound was classed as inactive.

In the case of `COc1c(/C=N/Nc2nc(N3CCCCC3)nc(N3CCCCC3)n2)cccc1[N+](=O)[O-]`, the call was inactive.

With `C=CCOc1ccc(CNc2nn[nH]n2)cc1`, the compound was called inactive.

With `O=C(CCN1CCc2ccccc2C1)Nc1ccccc1F`, the outcome was inactive.

Turning to `Cc1cc(-c2csc(NC(=O)c3ccc(C#N)cc3)n2)c(C)n1Cc1ccco1`, the result was inactive.

With `CCOC(=O)CSc1nc2c(sc(=S)n2-c2ccccc2)c(=O)n1-c1ccc(OC)cc1OC`, the result was inactive.

In the case of `O=c1[nH]c(SCc2nc3ccccc3c(=O)n2-c2ccccc2C(F)(F)F)nc2ccccc12`, the compound was classed as inactive.

Turning to `C/C(=N\NC(=O)c1c(Cl)c(C)nn1C)c1cccc(NC(=O)COc2ccc(Cl)cc2)c1`, the call was inactive.

In the case of `COc1ccc(C2COC(=O)C2=N)c(NC(=O)c2ccc(Cl)cc2)c1` (stereo unspecified), the result was inactive.

As to `CCCCCCNCc1cccc(Br)c1`, the call was inactive.

As for `COc1ccc2c(c1)OC1=C(C(=O)CCC1)C2C1=C(O)CCCC1=O` (stereo unspecified), the compound was classed as inactive.

For `Cc1cccc(C(=O)Nc2nnc(Cc3c[nH]c4ccccc34)s2)c1`, the compound was classed as inactive.

`Nc1ncncc1-c1ccc(Cl)cc1`: the result was inactive.

Regarding `O=C(Nc1nc2ccc(SC(F)F)cc2s1)c1ccc2c(c1)S(=O)(=O)c1ccccc1C2=O`, the compound was called inactive.

Turning to `COC(=O)C1=C(CSc2nc3ccccc3o2)NC(=O)NC1c1cc(C)ccc1C` (stereo unspecified), the outcome was inactive.

For `Cc1cc(C)nc(N2CCCC(C(=O)Nc3ccc4nc(C)c(C)nc4c3)C2)n1` (stereo unspecified), the result was inactive.

Consider `Cc1ccc(C)n1-c1cccc(N)c1`, for which the compound was called inactive.

As to `O=C1CC(c2ccccc2)n2ncnc2N1` (stereo unspecified), the result was inactive.

On to `COC(OC)c1nc(SCC(=O)Nc2cccc(Cl)c2)ncc1C(=O)O`, for which the call was inactive.

With `COc1ccc(Cl)cc1-c1nc(SCC(N)=O)n[nH]1`, the compound was called inactive.

In the case of `COc1ccc([N+](=O)[O-])cc1NC(=O)C(C)OC(=O)c1ccccc1C(=O)c1ccc(Cl)cc1` (stereo unspecified), the compound was called inactive.
